# High-throughput results deposited in PubChem by National Center for Advancing Translational Sciences (NCATS).
# 3T3 cytotox: cytotoxic compounds in NIH 3T3 cells | NIH 3T3 viability, CellTiter-Glo ATP luminescence, 48-72 h | Potency, µM (doses to about 96.7 µM), for the others: at the highest dose activity change, negative = cytotoxicity, actives largely listed as inhibitors | 4.3% of 94,000 active | AID 1345082; note: nearly all actives have a fitted effect of over 55% in size
#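 First NIH 3T3 cells are plated at 400 cells/well; next compound is pinned in; then plates incubate 48 or 72 hr at 37 °C; finally CellTiter-Glo is added and luminescence read after 10 min.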
# NPR1 antag: antagonists of human natriuretic peptide receptor Npr1; HEK293 hNpr1 GloSensor cGMP, ANP-stimulated luminescence; Potency, µM (series often up to 46.3 µM), without a hit: at the highest dose activity change, negative = inhibition, usual class: inhibitors; 1.6% of 76,000 active; calls by dose curve; note: nearly all actives have a fitted effect of over 60% in size
#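 HEK293 cells stably expressing human Npr1 and cGMP GloSensor pGS-40F, loaded 2 h with 2% GloSensor reagent, given compound 30 min at room temperature. Luminescence read before and 20 min after 0.1 nM hNppA.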
# FLuc inh: blocks purified firefly luciferase enzyme activity | 2.5% of 76,000 active | purified P. pyralis luciferase, luminescence, biochemical | Potency, µM (titrated, usually from 115 µM), most hits filed as inhibitors; note: nearly all actives have a fitted effect of over 65% in size
# Target sequence (P08659 whole entry, looked up): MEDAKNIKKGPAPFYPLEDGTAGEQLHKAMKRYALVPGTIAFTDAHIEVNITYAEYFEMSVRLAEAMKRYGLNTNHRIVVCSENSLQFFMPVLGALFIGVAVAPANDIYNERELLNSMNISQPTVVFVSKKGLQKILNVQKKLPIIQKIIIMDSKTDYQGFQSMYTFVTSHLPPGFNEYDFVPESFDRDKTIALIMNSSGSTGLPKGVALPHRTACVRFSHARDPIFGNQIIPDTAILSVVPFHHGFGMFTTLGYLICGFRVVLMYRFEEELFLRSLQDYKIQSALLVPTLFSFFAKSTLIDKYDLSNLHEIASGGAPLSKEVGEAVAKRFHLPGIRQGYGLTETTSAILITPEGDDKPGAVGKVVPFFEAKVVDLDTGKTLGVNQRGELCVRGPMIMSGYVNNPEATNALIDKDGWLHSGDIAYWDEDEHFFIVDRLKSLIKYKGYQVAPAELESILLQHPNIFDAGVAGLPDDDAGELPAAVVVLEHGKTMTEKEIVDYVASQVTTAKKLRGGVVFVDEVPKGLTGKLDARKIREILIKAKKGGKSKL
#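 FLuc 10nM, D-luciferin 10uM, ATP 10uM, Mg acetate 10mM, Tris acetate pH 7.5, Tween/BSA; cpd qHTS; enzyme added last; CCD luminescence.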
# HEK cytotox: kills HEK 293 cells | HEK 293 viability, ATP luminescence (CellTiter-Glo), 48-72 h | Potency, µM (top dose mostly 115 µM), without a hit: at the highest dose activity change, negative = cytotoxicity, most hits filed as inhibitors | 6.6% of 94,000 active | AID 1345083; note: nearly all actives have a fitted effect of over 60% in size
#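 HEK 293 cells seeded at 250 cells/well were exposed to compound for 48 or 72 hr at 37 degree Celsius. Viability taken as ATP content by CellTiter-Glo luminescence.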
# Active calls of the source: *; i = inactive; ? = inconclusive; · = not tested or not shown; ! = not confirmed by another sample; [ ] = remark or other dose. The list is not random: actives were taken first. Their share in the collection is about 11%. Unless noted, calls come from the whole dose curve; as a rule, active = well fitted curve in the direction sought with a large enough effect; inconclusive = small, poorly fitted or top-dose-only effect, or another doubt; inactive = no such curve, though single readings can be large; an effect the other way counts as inactive or inconclusive. % is set by controls: 0 for no effect and ±100 for the full control effect; potency is the fitted concentration of half-maximal effect.
SMILES,3T3 cytotox,NPR1 antag,FLuc inh,HEK cytotox
O=C(NCc1ccccc1)c1ccc2oc(-c3ccnc(Cl)c3)nc2c1,-23%,·,·,-9%
COc1ccccc1C(=O)NC1CCN(Cc2cccc(-c3cccs3)c2)CC1,32µM*!,·,·,22µM*!
CCOC(=O)c1ccc(N2CCN(CCC3c4cccnc4C(=O)N3c3c(C)cccc3C)CC2)cc1 (centres undefined),?,·,·,35µM*
Fc1ccccc1CNc1cc(Cl)nc2ccnn12,?,?,i,35µM*
CC(=O)NCCNC[C@@H]1C=C(C)[C@H](Cc2nnc(-c3cncn3C)o2)C[C@H]1C(C)C,-9%[174 µM],-3%[70.6 µM],i,-15%[172 µM]
CC(C)(C)OCC(O)CN1CCC(=O)N(CC2CC2)Cc2cc(F)ccc21 (centres undefined),-28%,·,·,?
Cn1ncc2c(C(=O)NCCCc3ccccc3)cc(-c3ccc([S+](C)(=O)[O-])cc3)nc21,?,·,·,50µM*
COc1cc(C(=O)NC2CCN(c3cc(-c4cccs4)[nH]n3)C2)cc(OC)c1OC (centres undefined),?,-16%,i,?
Cc1ccc(-c2ccccc2CN2CCC(C(=O)NC3CCCC3)CC2)cc1Cl,-15%,·,·,-15%
Cn1ncc2c(C(=O)Nc3cccc(F)c3)cc(-c3ccc(C(F)(F)F)cc3)nc21,-17%,·,·,i
O=C(Cc1cccc(Cl)c1)NC1CN(c2ccnc3ccnn23)C1,?,·,·,-19%
COc1ccc(-c2cnc(Nc3cccnc3)c3c2CCO3)cn1,?,-7%[70.6 µM],?,71µM*
COCCNC(=O)c1cn2cc(-c3ccccc3)sc2n1,-23%[138 µM],·,·,-14%[172 µM]
O=C(c1ccc(Cl)cc1)N1CCC(Cc2nc(-c3cnccn3)no2)CC1,25µM*,?,i,?
Cc1nc2cccnc2n1CC1CCCN(S(=O)(=O)c2cccc(Br)c2)C1 (centres undefined),?,?,i,45µM*
O=C(NCc1cc(F)cc(F)c1)C1CCN(C(=O)c2ncn3c2COC(c2ccc(F)cc2)C3)CC1 (centres undefined),0%,-1%,?,-19%
CC1=C[C@@H](CN2CCC(O)CC2)[C@H](C(C)C)C[C@H]1Cc1nnc(C(C)(C)C)o1,?,0%[70.6 µM],i,?
COc1cccc(Nc2cnc3ccc(-c4ccc(OC)c(OC)c4)nn23)c1,22µM*,-12%[70.6 µM],i,56µM*
CCCCc1cc(C[C@H]2CNCC[C@H]2CC(=O)Nc2ccccc2)no1,?,-9%[70.6 µM],i,63µM*
CN(C)C[C@@H]1CN(Cc2ccccn2)C[C@H]1NC(=O)c1ccc(Cl)s1,-9%,-1%,i,79µM*
CC(C)c1ccc(-n2cc(CN3CCCC(O)(CN(C)C)C3)cn2)cc1 (centres undefined),?,3%,?,22µM*
O=C(NCc1ccc(F)cc1)C1CCCN(Cc2cccc(-c3cccs3)c2)C1 (centres undefined),?,·,·,40µM*
Cc1cc(=O)n(CC(=O)Nc2cccc(Cl)c2C)c(N2CCN(c3ccccc3)CC2)n1,i,2%,i,0%
CC(C)C[C@@H]1N[C@H](C(=O)N2CCCC2)Cc2cn(Cc3nccn3C)c3cccc1c23,-27%[174 µM],2%[70.6 µM],i,?
CC(=O)N1CCN(C(=O)c2nc3cccnc3n(Cc3ccccc3)c2=O)CC1,-16%,·,·,-9%
SMILES,3T3 cytotox,NPR1 antag,FLuc inh,HEK cytotox
CCCCCC(=O)Nc1nc2c(s1)C[C@@H]1[C@](C)(CO)[C@H](O)CC[C@@]1(C)[C@@H]2CC(=O)N[C@H](C)c1ccccc1,?,1%,i,40µM*
COc1ccccc1-n1c(=O)c(C(=O)N2CCN(C(=O)Nc3ccc(Cl)cc3)CC2)nc2cccnc21,-14%,·,·,i
COc1ccccc1Cc1nccc(C2(c3ccccc3Cl)CCNCC2)n1,22µM*,-15%,i,?
Cc1cc(-c2cc3c(cn2)CN(CC2CCOCC2)CCN3)ccn1,?,0%[70.6 µM],?,?
O=C(NC1CCCN(CCn2nc3n(c2=O)CCCC3)C1)c1ccc(Cl)cc1 (centres undefined),-25%,·,·,?
Cc1noc(C)c1[S+](=O)([O-])NC1CCN(c2ccc3nnc(C)n3n2)CC1,-23%,·,·,-18%
CC(C)(CC(=O)O)CC(=O)N1C[C@@H]2C[C@H](C1)c1ccc(-c3cc4ccccc4s3)c(=O)n1C2,-15%,-2%,22µM*,-10%
O=C(CC1CCOC2(CCN(C(=O)c3cccs3)CC2)C1)N1CCCC1 (centres undefined),-17%,·,·,-8%
COCc1ncc(C)n1CCC1CCN(C(=O)c2cccnc2C)CC1,-25%,·,·,-12%
Cc1c(-c2ccccc2)[nH]c2c(CNC(=O)CCn3cnnn3)cc(Cl)cc12,?,2%,?,?
CCS(=O)(=O)N1CCC2(CCC(=O)N(Cc3ccccc3)CC2)CC1,-8%,0%,i,-15%
FC(F)(F)c1cc(Nc2cnc3ccc(N4CCOCC4)nn23)ccc1Cl,?,?,i,79µM*
Cc1ccc(CNC(=O)N2CC(N(CC(C)C)C3CCN(C)CC3)C2)cc1,-4%,·,·,i
CCCC(=O)Nc1ccc2c(N3CCOCC3)ncnc2c1,?,4%,i,-14%
Cc1cnc(CC2CCN(C(=O)CCC3CCCC3)C2)n1CC1CC1 (centres undefined),-27%,·,·,?
CCOc1ccc(NC(=O)Cn2c(-c3cccc(Cl)c3)nc(C)c(CCO)c2=O)cc1,32µM*,-11%,i,?
COc1ccccc1CN1C[C@@H](CO)[C@H](c2ccncc2)C1,-21%,2%,i,-7%
COc1ccc(C(=O)N2CCc3nc(-c4ccccc4)nc(-c4ccc(Cl)cc4)c3C2)cc1,?,·,·,22µM*
CN1C[C@@H](NC(=O)Nc2ccccc2)C[C@H]1c1nc(Cc2ccccc2)no1,?,-2%[70.6 µM],45µM*,?
O=C1NC(=NC2CCCC2)C2(CCN(CC3CCCCC3)C2)N1c1cc(F)cc(F)c1 (centres undefined),?,·,·,35µM*
O=C(c1ccsc1)N1CCc2c(nc3cc(-c4ccccc4Cl)[nH]n3c2=O)C1,40µM*,-13%,35µM*,-12%
O=C(c1cc(F)cc(F)c1)N1CCC(c2n[nH]c(=O)n2-c2ccccc2)CC1,-14%,9%,i,2%
